Assay results: PubChem BioAssay AID1159580 (chemical genetic matrix, 2015)
Several values for one entry are separate records, joined by “and”; a condition that tells them apart may be missing. Equal entries are not always repeated. Screen size: about 5,500 compounds; about 2,000 (36%) were called active. Inconclusive results (about 18%) are left out. Rule as the data show it: active = normalized growth mostly below about 0.91 (no sharp cut-off); inconclusive = no clear call, values can overlap the other calls; inactive = mostly above about 0.92. The list shows a part of the results.

Assay: chemical genetic growth profiling, strain panel (AID 1159580);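 also: tested at 20 µM; growth read once vehicle control cultures reached saturation at 30 °C; 1 = growth at the plate median or of vehicle wells; lower values mean less growth of the strain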
Details: S. cerevisiae deletion strains, growth OD
[1] = locus YDR150W, strain NUM1, hits give low values
[2] = locus YGR078C, strain PAC10, hits give low values
[3] = locus YJR075W, strain HOC1, hits give low values
[4] = locus YMR263W, strain SAP30, hits give low values
[5] = locus YNL153C, strain GIM3, hits give low values
[6] = locus YPL055C, strain LGE1, hits give low values

Measured: normalized growth

COc1cc(CC/C(C)=N/O)ccc1OCc1ccc(Cl)cc1Cl
active: locus YAL013W, strain DEP1, hits give low values 0.908 | [2] 0.92 | locus YHR030C, strain SLT2, hits give low values 0.242 and 0.801 | locus YJR043C, strain POL32, hits give low values 0.91 | [3] 0.879 | locus YKL190W, strain CNB1, hits give low values 0.762 | locus YLR039C, strain RIC1, hits give low values 0.694 | locus YLR085C, strain ARP6, hits give low values 0.307 | locus YLR262C, strain YPT6, hits give low values 0.803 | locus YML094W, strain GIM5, hits give low values 0.865 | locus YNL298W, strain CLA4 (second series), hits give low values 0.784 | locus YNR030W, strain Alg12, hits give low values 0.803 | locus YOL006C, strain TOP1, hits give low values 0.579 | [6] 0.727 | locus YPL241C, strain CIN2, hits give low values 0.822 | locus YPL256C, strain CLN2, hits give low values 0.863 | locus YPR135W, strain CTF4, hits give low values 0.388
inactive: locus YAR019C, strain CDC15, hits give low values 0.977 | locus YBL105C, strain PKC1, hits give low values 0.972 | locus YBR135W, strain CKS1, hits give low values 0.978 | locus YBR136W, strain MEC1, hits give low values 0.977 | locus YBR160W, strain CDC28, hits give low values 0.981 | locus YBR229C, strain ROT2, hits give low values 0.934 | locus YCL061C, strain MRC1, hits give low values 0.931 | locus YDL017W, strain CDC7, hits give low values 0.979 | locus YDL028C, strain MPS1, hits give low values 0.978 | locus YDL101C, strain DUN1, hits give low values 0.992 and 0.922 | locus YDL108W, strain KIN28, hits give low values 0.978 | locus YDL132W, strain cdc53, hits give low values 0.982 | locus YDL134C, strain PPH21, hits give low values 0.925 | locus YDL214C, strain PRR2, hits give low values 0.944 | locus YDR052C, strain DBF4, hits give low values 0.989 | locus YDR054C, strain cdc34, hits give low values 0.998 | [1] 0.911 | locus YDR226W, strain ADK1, hits give low values 1 | locus YDR477W, strain SNF1, hits give low values 0.952 | locus YEL061C, strain CIN8, hits give low values 0.929 | locus YER123W, strain YCK3, hits give low values 0.939 | locus YER133W, strain GLC7, hits give low values 0.937 | locus YFL009W, strain cdc4, hits give low values 0.968 | locus YFL029C, strain CAK1, hits give low values 0.98 | locus YFR003C, strain YPI1, hits give low values 0.976 | locus YFR019W, strain FAB1, hits give low values 0.953 | locus YFR028C, strain CDC14, hits give low values 0.984 | locus YGR040W, strain KSS1, hits give low values 0.948 | locus YGR052W, strain FMP48, hits give low values 0.973 | locus YGR092W, strain DBF2, hits give low values 0.952 | locus YHR079C, strain IRE1, hits give low values 0.885 | locus YHR082C, strain KSP1, hits give low values 1.02 | locus YHR087W, strain rtc3, hits give low values 0.935 | locus YHR205W, strain SCH9, hits give low values 0.939 | locus YIL147C, strain SLN1, hits give low values 0.982 | locus YJL095W, strain BCK1, hits give low values 0.938 | locus YJL128C, strain PBS2, hits give low values 0.932 | locus YJL157C, strain FAR1, hits give low values 0.918 | locus YJR016C, strain ILV3, hits give low values 0.978 | locus YJR066W, strain TOR1 (second series), hits give low values 0.913 | locus YJR066W, strain TOR1, hits give low values 1.01 | locus YKL048C, strain ELM1, hits give low values 0.986 | locus YKL067W, strain YNK1, hits give low values 0.942 | locus YKL101W, strain HSL1, hits give low values 0.949 | locus YKL193C, strain SDS22, hits give low values 0.979 | locus YKL203C, strain TOR2, hits give low values 0.972 | locus YLR058C, strain SHM2 (second series), hits give low values 0.976 | locus YLR113W, strain HOG1, hits give low values 0.881 | locus YLR133W, strain CKI1, hits give low values 0.944 | locus YLR403W, strain SFP1, hits give low values 0.942 | locus YML070W, strain DAK1, hits give low values 0.936 | locus YMR001C, strain CDC5, hits give low values 0.971 | locus YMR205C, strain PFK2 (second series), hits give low values 0.965 | locus YMR219W, strain ESC1, hits give low values 0.998 | [4] 0.912 | locus YMR277W, strain FCP1, hits give low values 0.979 | locus YNL006W, strain LST8, hits give low values 0.974 | locus YNL020C, strain ARK1, hits give low values 0.935 | [5] 0.94 | locus YNL161W, strain CBK1, hits give low values 0.976 | locus YNL183C, strain NPR1, hits give low values 0.978 | locus YNL207W, strain RIO2, hits give low values 0.979 | locus YNL222W, strain SSU72, hits give low values 0.98 | locus YNL307C, strain MCK1 (second series), hits give low values 0.932 | locus YNL322C, strain KRE1, hits give low values 0.98 | locus YOL078W, strain AVO1, hits give low values 0.983 | locus YOL136C, strain PFK27, hits give low values 0.921 | locus YOR061W, strain CKA2, hits give low values 0.966 | locus YOR119C, strain RIO1, hits give low values 1.02 | locus YOR231W, strain MKK1, hits give low values 0.929 | locus YOR329C, strain SCD5, hits give low values 0.976 | locus YPL031C, strain PHO85, hits give low values 0.94 | locus YPL153C, strain RAD53, hits give low values 0.95 | locus YPL209C, strain IPL1, hits give low values 0.976 | locus YPR025C, strain CCL1, hits give low values 0.979 | locus YPR106W, strain ISR1, hits give low values 0.976 | locus YPR111W, strain DBF20, hits give low values 0.993 | strain NNK1, hits give low values 0.976 | strain TSCII, hits give low values 0.973

COc1ccc(CCN(C)CCc2ccc(OC)c(OC)c2)cc1OC
inactive: locus YAL040C, strain CLN3, hits give low values 1.08 | locus YCL061C, strain MRC1 (second series), hits give low values 0.998 | [1] 1.01 | locus YDR363W, strain ESC2, hits give low values 1.01 | locus YER002W, strain NOP16, hits give low values 1.01 | [2] 0.992 | [3] 0.983 | [4] 0.999 | locus YMR307W, strain GAS1, hits give low values 0.998 | [5] 1.03 | locus YNL175C, strain NOP13, hits give low values 1.02 | locus YNL197C, strain WHI3, hits give low values 1.01 | locus YNL224C, strain SQS1, hits give low values 1.01 | locus YOR083W, strain WHI5 (second series), hits give low values 1.02 | [6] 0.985
